High-throughput results: PubChem, several laboratories
PrPC surface inh: cell surface PrPC inhibition, primary TR-FRET screen; P04156; TR-FRET read-out; inhibition, % at 13.8 µM; 370,000 compounds, 0.43% hits; in the data active = inhibition above about 24%; note: 0% = median of the test wells and 100% = reference compound wells
BJeLR viability: kills HRASV12-expressing BJeLR cells; 300,000 compounds, 0.17% hits; inhibition, % (no concentration beside the values); BJeLR (HRASV12) viability, CellTiter-Glo ATP luminescence, 48 h; in the data active = inhibition above about 50%; inconclusive = no clear call, values can overlap the other calls
MazF activator: MazEF (E. coli) toxin RNase activation. P0AE70. FAM/BHQ RNA-DNA oligo cleavage fluorescence, 5 h. activation, % at 20 µM. 350,000 compounds, 0.32% hits; in the data active = activation above about 50%
Target sequence (P0AE70 whole entry, looked up): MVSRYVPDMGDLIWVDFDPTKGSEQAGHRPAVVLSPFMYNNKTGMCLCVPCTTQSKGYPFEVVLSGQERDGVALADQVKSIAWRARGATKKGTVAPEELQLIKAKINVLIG
PrP 5UTR inh: inhibition of PrP 5' UTR reporter expression. 340,000 compounds, 0.35% hits. cell-based PrP 5' UTR mRNA reporter, plate reader. inhibition, % (test concentration not listed). AID 488862; in the data active = inhibition above about 52%; note: 0 = median of the neutral control wells
PfHsp40 rescue: compounds rescuing yeast from Plasmodium falciparum HSP40 toxicity | S. cerevisiae expressing PfHsp40, growth rescue, ATP luminescence | growth rescue, % at 12.5 µM | 340,000 compounds, 0.68% hits | AID 504582; in the data active = growth rescue above about 28%, passing the limit was not always enough; inconclusive = no clear call, values can overlap the other calls;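 note: yeast W303a lacking pdr1 and pdr3 grown in galactose medium; growth measured after three days at 30 °C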
VHR inh abs: DUSP3 (human) phosphatase inhibition. recombinant VHR phosphatase, pNPP absorbance. inhibition, % at 13.3 µM. 290,000 compounds, 0.52% hits; in the data active = inhibition above about 50%
Target sequence (P51452 whole entry, looked up): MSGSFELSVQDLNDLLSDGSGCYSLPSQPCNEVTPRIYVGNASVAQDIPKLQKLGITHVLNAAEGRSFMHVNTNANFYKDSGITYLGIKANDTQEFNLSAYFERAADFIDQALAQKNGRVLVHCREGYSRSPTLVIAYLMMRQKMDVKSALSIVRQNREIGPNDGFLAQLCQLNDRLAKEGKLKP
PrP UTR cherry: prion 5' UTR mRNA inhibition, cherry-pick retest; shares compounds with PrP 5UTR inh; cell-based prion protein 5' UTR reporter, plate reader; inhibition, % at 2.5 µM; 1,100 compounds, 48% hits; in the data active = inhibition above about 54%; inconclusive = no clear call, values can overlap the other calls
Starred values were filed as active, the others as inactive; ? = inconclusive; / = no result shown. Rows were chosen to be rich in hits. Some 2.1% of all compounds tested hit in one or more screens of this group.

SMILES	PrPC surface inh	BJeLR viability	MazF activator	PrP 5UTR inh	PfHsp40 rescue	VHR inh abs	PrP UTR cherry
Cc1cc(C(=O)COC(=O)C2=COCCO2)c(C)n1-c1ccccc1	6.5	/	7.3	81.6*	-0.4	/	85.6*
COc1ccccc1C1CC(=O)Oc2cc(OC)c(OC)c(OC)c21 (configuration not stated)	1.3	/	10.3	92.0*	-0.8	/	-11.7
CC(OC(=O)c1ccc(OCC2CCCO2)cc1)C(=O)N(C)Cc1ccccc1 (configuration not stated)	-6.3	-1.9	5.4	-14.4	-0.9	/	/
COC(=O)c1c(NC(=O)c2ccc([N+](=O)[O-])o2)sc2c1CCN(C(C)C)C2	13.0	20.2	2.6	65.8*	0.4	11.0	97.4*
COc1ccc(OC)c(-c2nc(C(=O)NCCCN3CCOCC3)cc3c2[nH]c2ccccc23)c1	-5.2	4.6	-2.8	54.0*	0.0	16.5	0.6
COc1ccccc1CCc1nnc(CCC(=O)N(C)Cc2cccc3ncccc23)o1	-4.1	-5.0	2.3	57.7*	0.3	25.2	-25.7
Cc1ccc2c(c1)c1c(c(=O)n(-c3ccccc3C)c(=O)n1CC(=O)NCC1CCCO1)n2C (configuration not stated)	-1.6	-2.9	6.6	-5.1	1.1	-0.7	/
COC1C=CC=C(C)C(=O)NC2=CC(=O)C(N)=C(CC(C)CC(OC)C(O)C(C)C=C(C)C1OC(N)=O)C2=O (configuration not stated)	-32.6	/	1.6	76.4*	0.9	/	82.2*
O=C(CNCc1ccc(F)cc1)Nc1ccccc1[N+](=O)[O-]	-5.2	-1.6	4.4	-10.7	0.5	30.9	/
CCOc1ccc(Cn2c3ccc(OC)cc3c3nc4ccccc4nc32)cc1OC	-12.4	-1.4	-21.1	-12.9	0.4	29.8	/
CCCCCOC(=O)c1[nH]c2c(c1C)C(=O)CC(c1ccco1)C2 (configuration not stated)	/	26.2	1.8	59.2*	1.3	7.6	79.1*
CN(C)C=Nc1nc2ccccc2nc1N1CCCC1	-9.4	8.3	-7.5	54.2*	1.5	9.0	-3.1
CCCCNS(=O)(=O)c1ccc(NC(=O)Cc2ccc(OC)cc2)cc1	1.1	/	-7.5	69.3*	-1.0	24.4	10.4
O=C(/C=C/c1ccc(O)c(O)c1)c1ccccc1O	-11.5	4.7	-17.2	-13.8	-0.1	35.4	/
COC1CC(C)C(OC)c2cc(O)cc(c2O)NC(=O)C(C)=CC=CC(C)C(OC(N)=O)C(C)=CC(C)C1OC (configuration not stated)	1.4	/	3.4	30.4	0.3	/	/
COc1cc(CC(=O)N(c2ccccc2)c2nc(C)cs2)cc(OC)c1OC	2.1	5.4	-16.0	60.8*	1.5	13.1	-7.7
Cc1cccn2c(=O)c(/C=C(\C#N)C(=O)NCc3ccco3)c(N3CCCCCC3)nc12	-11.0	-12.4	4.8	/	/	9.5	/
Cc1csc(NC(=O)c2ccc(N3CCCC3=O)cc2)n1	-2.9	11.9	-0.7	55.5*	-2.6	10.6	?
C=CCN(CC=C)S(=O)(=O)c1ccc(NC(=S)NC(=O)/C=C/c2ccccc2)cc1	2.0	-3.9	-3.0	59.1*	-2.0	21.4	-9.4
COc1ccc2nc(NCCNC(=S)NCCCN3CCOCC3)c(C#N)cc2c1	2.7	-5.8	4.7	78.4*	0.1	-12.7	?
Cc1ccc(/C([O-])=C(/C(=S)NCc2ccc3c(c2)OCO3)[n+]2ccc(N(C)C)cc2)c(C)c1	1.0	-4.7	-10.2	66.5*	-1.0	11.1	-9.9
O=C(Nc1ccnn1C1CCN(C(=O)c2ccc(F)cc2)CC1)C1CCOC1 (configuration not stated)	-6.0	-2.1	-5.4	-11.8	?	4.4	/
CC(Oc1ccccc1)C(=O)N1CCN(c2ccc(N3CCOCC3)nn2)CC1 (configuration not stated)	0.1	-1.9	4.0	-20.4	-1.3	/	/
O=C(Nc1ccc(OCc2ccccc2Cl)cc1)c1cccnc1	12.7	-1.8	-1.1	65.9*	4.4	25.0	71.2*
Clc1ccc(CSc2ncn(-c3ccccc3)n2)cc1	3.8	1.2	-14.8	-7.9	0.2	8.8	/
SMILES	PrPC surface inh	BJeLR viability	MazF activator	PrP 5UTR inh	PfHsp40 rescue	VHR inh abs	PrP UTR cherry
CCOC(=O)OC(C)OC(=O)[C@@H]1N2C(=O)[C@@H](NC(=O)[C@H](N)c3ccccc3)[C@H]2SC1(C)C (some centres not stated)	-3.9	/	6.8	54.5*	-0.1	/	-8.2
CSc1ccccc1C(=O)N1CCC(n2nccc2NC(=O)C(C)(C)C)CC1	0.8	-0.3	3.6	-8.8	0.1	20.8	/
COc1ccc(-n2c(C)nnc2SCC(=O)N2CCOCC2)cc1	-9.1	-2.0	1.9	-21.1	-1.6	-32.2	/
Cc1ccc(-n2nnc(-c3nccs3)n2)cc1	0.0	23.4	1.5	76.7*	-2.1	17.5	62.3*
Cc1ccc(NC(=O)c2cc3ccccc3oc2=N)cc1	3.8	-1.4	-6.3	67.5*	1.5	3.0	38.6
Cc1ccc(-c2csc3ncnc(SCC(=O)NCC4CCCO4)c23)cc1 (configuration not stated)	2.4	/	0.4	-20.2	-0.5	/	/
O=C(O)CCCc1ccc2c(c1)CCc1ccccc1-2	-3.3	-7.9	3.2	64.8*	185.1*	/	75.5*
CCOCCOC(=O)c1[nH]c2c(c1C)C(=O)CC(c1cccs1)C2 (configuration not stated)	9.0	65.1*	6.8	65.5*	1.5	20.1	87.1*
CCOCCOC(=O)c1[nH]c2c(c1C)C(=O)CC(c1ccccc1)C2 (configuration not stated)	20.8	52.9*	8.3	80.8*	-1.1	-14.3	90.5*
CS(=O)(=O)c1ccc(S(=O)CC(=O)Oc2ccc(Cl)cc2)c([N+](=O)[O-])c1 (configuration not stated)	/	-22.8	-15.7	/	/	-7.4	/
O=CNc1cc(-c2ccc(C(=O)NC3CC3)cc2)cn2c(-c3ccc(F)cc3)cnc12	-16.1	/	/	/	/	/	/
COc1cc([N+](=O)[O-])ccc1NC(=O)COC(=O)C=C(C)C	-13.4	5.2	0.3	61.1*	2.6	13.2	-21.6
Cc1cc(C(=O)OCC(=O)N2CC(=O)Nc3ccccc32)no1	-0.2	-5.7	-2.6	-18.0	-0.7	18.8	/
CC1(C)CC(NC(=O)c2ccccc2F)CC(C)(C)N1	-2.9	-7.7	0.2	-29.1	-1.9	16.5	/
CN1CC(=O)N(CC(=O)NC2CCCCC2)C1=O	11.6	/	-3.1	-14.2	-1.6	/	/
Clc1nnc(Cl)c2c1ncn2Cc1ccccc1	0.9	6.2	9.4	-10.5	-0.6	12.5	/
CCN1CCCCC(NC(=O)c2ccccc2)C1=O (configuration not stated)	8.0	/	/	/	/	/	/
COc1ccc(C(=O)NN(C)c2nc(C(F)(F)F)nc3ccccc23)cc1	8.2	60.2*	5.9	70.6*	1.1	1.6	90.2*
COC(=O)c1ccccc1NC(=O)C(C)c1ccc([N+](=O)[O-])cc1 (configuration not stated)	-6.8	-0.7	-8.6	63.6*	1.0	8.5	2.0
O=[N+]([O-])c1cccc2[nH]c(CNc3nc(N4CCOCC4)nc4c3ncn4-c3ccsc3)nc12	14.3	/	/	/	/	/	/
c1ccc2nc(-c3ccc(N4CCOCC4)cc3)ccc2c1	2.4	12.0	-14.0	74.6*	-0.9	3.6	66.6*
